Measurements taken from PubChem BioAssay (NCI).
The panel holds about 83,000 compounds, 20% with a hit somewhere; the sample as a whole holds those more often.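 Treatment: one concentration, 48 hours, 96-well format. Scoring: percent growth, with anything below 10 considered active.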 The source made the active and inactive calls.

Each compound was assayed on HL-60(TB) leukemia (assay: NCI-60 one-dose screen, 48 h (100 = growth as untreated, 0 = no growth, -100 = all killed)). Conditions: 10 µM unless noted.

| Structure (SMILES) | growth |
| --- | --- |
| COc1ccc(CCN2C(=O)C(C)(C)SC2=S)cc1OC | 106% (inactive) |
| Cc1ccc(C(C)C)c(OCC(=O)O)c1 | 117% (inactive) |
| COc1ccc(-c2nc3sc(-c4ccc(Cl)cc4)cn3n2)cc1 | 105% (inactive) |
| Cc1c(Cl)cccc1NC(=O)CCCl | 73.6% (inactive) |
| COc1cc(/C=C2\CN(C)C/C(=C\c3cc(CN4CCOCC4)c(O)c(OC)c3)C2=O)cc(CN2CCOCC2)c1O | 32.6% (inactive) |
| OCCN1CCCN(CCCN2c3ccccc3Sc3ccc(C(F)(F)F)cc32)CC1 | 45% (inactive) |
| O=C(Nc1ccc(Cl)cc1)Oc1c(Cl)c(Cl)c(Cl)c(Cl)c1Cl | 98.5% (inactive) |
| COC(=O)C(Br)(C(=O)OC)C(Br)C(Br)C(Br)c1ccccc1 (stereo not given) | 7.57% (active) |
| CC(C)=CCC[C@](C)(O)[C@H]1CC[C@]2(C)[C@@H]1CC[C@@H]1[C@@]3(C)C/C(=C/c4ccco4)C(=O)C(C)(C)[C@@H]3CC[C@]12C | 119% (inactive) |
| COc1cc2nc(SCc3cc(OC)c(OC)c(OC)c3)n(Cc3ccccc3)c(=O)c2cc1OC | 11.9% (inactive) |
| O=C1c2ccccc2C(=O)c2c(NCCN=Cc3c(O)ccc4ccccc34)cccc21 | 66.3% (inactive) |
| COc1ccc2c(c1)c(-c1ccc(-c3cn(C)c4ccc(OC)cc34)[nH]1)cn2C | -24.7% (active) |
| CCN1CCN(C(=O)[C@]23CC[C@@H](C)[C@H](C)[C@H]2C2=CC[C@@H]4[C@@]5(C)C/C(=C/c6cccc(OC)c6OC)C(=O)C(C)(C)[C@@H]5CC[C@@]4(C)[C@]2(C)CC3)CC1 | 2.97% (active) |
| NC(=O)c1c(NC(=O)/C=C/c2cccs2)sc2c1CCC(=O)C2 | 2.8% (active) |
| CN(C)CC1(C)Cc2ccsc2C1O (stereo not given) | 93% (inactive) |
| Cc1cccc(/C=N/Nc2cc(C)c3cccc(C)c3n2)n1 | 83.1% (inactive) |
| O=c1[nH]c(-c2ccccn2)nc2sc3c(c12)CCCCC3 | 21.8% (inactive) |
| C#Cc1cccc(Nc2nc(C)nc3cc(NC(=O)CCl)ccc23)c1 | -58% (active) |
| COc1cc2nnn3c4ncccc4c(N=O)c3c2cc1OC | -31.5% (active) |
| CN1CCN(CC(=O)Nc2ccc(-c3nc4ccccc4s3)cc2)CC1 | 96.4% (inactive) |

| Structure (SMILES) | growth |
| --- | --- |
| CCC(C)C1NC(=O)c2nc(oc2-c2ccccc2)-c2csc(n2)-c2csc(n2)-c2nc(oc2C)-c2coc(n2)CNC(=O)C(C(C)CC)NC1=O (stereo not given) | -69.7% (active) |
| Nc1ncnc2c1ncn2C1OC(COC(c2ccccc2)(c2ccccc2)c2ccccc2)C(O)C1O (stereo not given) | 8.77% (active) |
| COc1ccc2c(c1)OC1=C(C(=O)OC1)C2c1cc(OC)c(OC)c(OC)c1 (stereo not given) | 5.99% (active) |
| COc1ccc2c(c1)Nc1ccccc1S2 | 102% (inactive) |
| C/C=C(/C)C(=O)OC1C=C(CO)C(=O)C(OC(=O)C2(C)OC2C)C1C(C)C (stereo not given) | -24.9% (active) |
| CCOc1ccc(NC(=O)c2cc(OC)c(OC)c(OC)c2)cc1 | -8.94% (active) |
| COc1cc(C[C@H]2COc3cc(O)cc(O)c3C2=O)ccc1O | -35.5% (active) |
| O=C1OC(c2ccc(-c3ccccc3)cc2)=C/C1=C/c1c2ccccc2cc2ccccc12 | 51% (inactive) |
| OCC1OC(n2cnc3c(NCc4ccco4)ncnc32)C(O)C1O (stereo not given) | -26.3% (active) |
| O=S(=O)(NCCNc1nccc(-c2c(-c3ccc(F)cc3)nc3sccn23)n1)c1ccc(F)cc1 | 117% (inactive) |
| CC(C)Cc1cc(CNC(=O)C2[C@H]3CN(C(=O)c4ccccc4)C[C@@H]23)nn1-c1ccccc1 (stereo not given in full) | 94.2% (inactive) |
| COc1cc(NS(=O)(=O)C(C)C)cc(-c2cc(-c3ccc(N4CCNCC4)cc3)cnc2N)c1 | 78.3% (inactive) |
| CCCCCCCCOC(=O)c1ccccn1 | 119% (inactive) |
| CCCc1cc(=O)oc2c(C(=O)CC(C)C)c(O)c(CC=C(C)C)c(O)c12 | 2.72% (active) |
| Cc1cc2nc(CS)[nH]c2cc1C | 80.1% (inactive) |
| O=C1c2ccccc2C(=Cc2ccccc2)c2ccccc21 | -1.29% (active) |
| CN1CSC(=S)N(Cc2ccccc2)C1 | 79.8% (inactive) |
| CCCCOc1ccc(/C(C)=N/Nc2cc(C)nc3ccc(Br)cc23)cc1 | 78.5% (inactive) |
| COc1ccc(-c2ccc3ncc4c(c3c2)n(-c2ccc(N3CCNCC3)c(C(F)(F)F)c2)c(=O)n4C)cn1 | -65.4% (active) |
| CS(=O)(=O)c1ccc(/C=C\C(=O)O)cc1 | 122% (inactive) |
